Source: PubChem BioAssay
Compounds with a hit are over-represented: about 3.8% of the library has one in this group of screens.
Nrf2 block: Nrf2 qHTS screen for inhibitors | A549 ARE-Fluc reporter, luciferase luminescence, 18-24 h | Potency, µM (doses to about 46 µM), usual class: inhibitors | actives 2.1% (n = 360,000) | AID 504444, 2011; also: nearly all actives have a fitted effect of over 60% in size
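Quantitative HTS in A549 cells stably bearing an antioxidant response element-firefly luciferase construct. Inhibition of Nrf2-driven transcription was scored by luminescence after 18-24 h of compound exposure at 37 °C.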
A549 tox: Nrf2 qHTS screen for inhibitors: counterscreen for cytotoxicity | actives 0.16% (n = 390,000) | A549 ARE-Fluc cells, CellTiter-Fluor viability, 18-24 h | AID 504648, 2011 | Potency, µM (highest dose often 46 µM), most hits filed as inhibitors
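A549 ARE_Fluc cells in 5% FBS OPTI-MEM were exposed to compounds in concentration-response for 18-24 h at 37 deg C. Viability was read by CellTiter-Fluor fluorescence (Ex 405/Em 525) after 30 min, before the luciferase read.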
Nrf2 activator: qHTS of Nrf2 Activators; AREc32 ARE-luciferase reporter (MCF7-derived line), luminescence, 24 h; Potency, µM (titrated, usually from 46.1 µM), actives largely listed as activators; actives 0.31% (n = 410,000); also: nearly all actives have a fitted effect of over 65% in size
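For detection, Steady-Glo was added and plates sat 30 min at RT; before that, AREc32_Fluc cells grown overnight in OPTI-MEM/5% FBS had been treated with 23 nL compound for 24 hr at 37 deg C.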
ELG1 repair inh: qHTS screen for small molecules that inhibit ELG1-dependent DNA repair in human embryonic kidney (HEK293T) cells expressing luciferase-tagged ELG1; HEK293T ELG1-luciferase reporter, luminescence, 16 h; DNA damage induced by 5-fluorouridine; Potency, µM (top dose mostly 46.1 µM), actives largely listed as inhibitors; actives 2.3% (n = 330,000); AID 504467, 2011; also: nearly all actives have a fitted effect of over 55% in size
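Step one: seed 2,000 cells per well. Step two: pin-transfer compound or DMSO alongside 5-fluorouridine. Step three: incubate 16 hr, 37 °C, 5% CO2. Step four: add ONE-Glo, wait 30 min, read luminescence.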
mIDH1 inhibitor: qHTS for Inhibitors of mutant isocitrate dehydrogenase 1 (IDH1): qHTS. Isocitrate dehydrogenase [NADP] cytoplasmic (Homo sapiens), O75874. IDH1-R132H enzyme, NADPH consumption, diaphorase/resazurin fluorescence. Potency, µM (doses to about 76.6 µM), hits mostly inhibitors. actives 0.093% (n = 390,000). AID 602179, 2012; also: nearly all actives have a fitted effect of over 65% in size
Target sequence (O75874 whole entry R132H, stated change not applied): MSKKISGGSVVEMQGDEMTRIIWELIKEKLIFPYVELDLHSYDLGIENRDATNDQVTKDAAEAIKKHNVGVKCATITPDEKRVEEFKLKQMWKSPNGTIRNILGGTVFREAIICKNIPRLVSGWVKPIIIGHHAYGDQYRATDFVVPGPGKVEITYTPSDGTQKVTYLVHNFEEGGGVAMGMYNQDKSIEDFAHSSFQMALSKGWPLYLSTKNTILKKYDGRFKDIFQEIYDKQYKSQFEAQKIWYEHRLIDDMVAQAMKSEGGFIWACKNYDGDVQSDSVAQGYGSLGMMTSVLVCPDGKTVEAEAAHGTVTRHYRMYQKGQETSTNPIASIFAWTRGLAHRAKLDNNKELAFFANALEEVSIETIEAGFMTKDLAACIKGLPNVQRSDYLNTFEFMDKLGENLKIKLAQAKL
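IDH1-R132H (0.5 ug/mL dispensed) in pH 7.5 Tris buffer was preincubated 30 min with compound, then given a substrate mix of 0.016 mM NADPH and 2 mM alpha-KG for 80 min at room temperature; remaining NADPH was read by diaphorase/resazurin fluorescence.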
Numbers stand for hits; ! = not confirmed by another sample. Calls follow the shape of the dose curve; as a rule, active = well fitted curve in the direction sought with a large enough effect; inconclusive = small, poorly fitted or top-dose-only effect, or another doubt; inactive = no such curve, though single readings can be large; an effect the other way counts as inactive or inconclusive.

CC(=O)N1CCc2c(sc3c2c(=O)n(Cc2ccccc2)c(=O)n3Cc2ccc(C)cc2)C1 was read as Nrf2 block inactive, A549 tox inactive, Nrf2 activator inactive and mIDH1 inhibitor inactive.
`CCOC(=O)Cc1ccc(NC(=O)c2ccccc2Br)cc1` gave Nrf2 block inconclusive, A549 tox inactive, Nrf2 activator inactive, ELG1 repair inh inconclusive and mIDH1 inhibitor inactive.
Screening COc1cccc(-n2c(CN3CCN(c4cccc(C)c4)C(C)C3)nc3ccc([N+](=O)[O-])cc3c2=O)c1 (stereo not drawn) returned Nrf2 block inactive, A549 tox inactive, Nrf2 activator inactive, ELG1 repair inh 12µM and mIDH1 inhibitor inactive.
CC(C)(C)C(=O)Nc1ccc(C(=O)NCc2cccnc2)cc1 was read as Nrf2 block inconclusive, A549 tox inconclusive, Nrf2 activator inactive and mIDH1 inhibitor inactive.
Cc1cc(C)c(O)c(-c2cc(C(=O)Nc3ccc(S(=O)(=O)N4CCOCC4)cc3)[nH]n2)c1 was read as Nrf2 block inconclusive, A549 tox inconclusive, Nrf2 activator inactive, ELG1 repair inh 21µM and mIDH1 inhibitor inactive.
For Cc1ccc(NC(=O)COC(=O)c2ccccc2F)cc1S(=O)(=O)N1CCCCC1 the results were Nrf2 block inactive, A549 tox inactive, Nrf2 activator inactive, ELG1 repair inh inactive and mIDH1 inhibitor inactive.
For Cc1nn(C(=O)c2ccc(Br)cc2)c(C)c1S(=O)(=O)N1CCOCC1 the results were A549 tox inactive, Nrf2 activator inactive and mIDH1 inhibitor inactive.
NC(N)=NC(=O)Cc1c(Cl)cccc1Cl was read as Nrf2 block 8.2µM, A549 tox inactive, Nrf2 activator inactive, ELG1 repair inh inactive and mIDH1 inhibitor inactive.
For CCc1cccc2c(C(=O)COC(=O)/C=C/c3ccc(O)c(OC)c3)c[nH]c12 the results were Nrf2 block inactive, A549 tox inactive, Nrf2 activator inactive, ELG1 repair inh 20.6µM and mIDH1 inhibitor inactive.
COc1ccc(-n2c(=O)[nH]c3cc(C(=O)NCCc4ccccc4)ccc3c2=O)cc1OC was read as Nrf2 block 13µM!, A549 tox inactive, Nrf2 activator inactive, ELG1 repair inh 21µM and mIDH1 inhibitor inactive.
Cc1cc(N/N=C/c2c(O)ccc3ccccc23)nc(-c2ccccc2O)n1 was read as Nrf2 block inconclusive, A549 tox inconclusive, Nrf2 activator 7.1µM, ELG1 repair inh 23µM and mIDH1 inhibitor inactive.
For CCC(=O)NC(c1ccc(Br)o1)c1cc(Cl)c2cccnc2c1O (stereo not drawn) the results were Nrf2 block inconclusive and A549 tox inactive.
CCCCNC(=O)C(CC)Sc1nc2ccccc2c(=O)n1Cc1ccco1 (stereo not drawn) was read as A549 tox inactive, Nrf2 activator inactive and mIDH1 inhibitor inactive.
Cc1cccc(Nc2nc(N3CCOCC3)nc(N3CCOCC3)n2)c1 was read as Nrf2 block inactive, A549 tox inactive, Nrf2 activator inactive, ELG1 repair inh 7.3µM and mIDH1 inhibitor inactive.
COc1ccc(C(=O)/C=C/c2cc(OC)c(O)c(OC)c2)c(F)c1 was read as Nrf2 block inactive, A549 tox inactive, Nrf2 activator 16µM, ELG1 repair inh 8.2µM and mIDH1 inhibitor inactive.
For COc1ccc(-c2cc(C(=O)Nc3cc(C)on3)c3ccccc3n2)c(OC)c1 the results were Nrf2 block inconclusive, A549 tox inactive, Nrf2 activator inactive, ELG1 repair inh 18.3µM and mIDH1 inhibitor inactive.
CCOC(=O)C1CCCN(C(=O)c2ccc(S(=O)(=O)N3CCCC3)cc2)C1 (stereo not drawn) was read as Nrf2 block inactive, A549 tox inactive, Nrf2 activator inactive, ELG1 repair inh inactive and mIDH1 inhibitor inactive.
CCc1ccccc1S(=O)(=O)Cc1ccc(C(=O)N2CCN(c3ccccc3OC)CC2)o1 was read as Nrf2 block inconclusive, A549 tox inactive, Nrf2 activator inactive, ELG1 repair inh 23µM and mIDH1 inhibitor inactive.
CCN(CC)S(=O)(=O)c1cc(C(=O)Nc2cc(Cl)ccc2N2CCN(C)CC2)ccc1Cl was read as Nrf2 block inconclusive, A549 tox inactive, Nrf2 activator inactive, ELG1 repair inh 18µM and mIDH1 inhibitor inactive.
`CN(C(=O)C(C)(C)C)c1ccc(OCC(=O)N2CCc3ccccc3C2)cc1` gave Nrf2 block 10µM, A549 tox inactive, Nrf2 activator inactive, ELG1 repair inh inconclusive and mIDH1 inhibitor inactive.
Screening O=c1oc2c(F)cc(F)cc2cc1S(=O)(=O)c1ccc(F)cc1 returned Nrf2 block inactive, A549 tox inconclusive and Nrf2 activator 10µM.
Screening Cn1c(=O)c(=O)n(C)c2cc(NS(=O)(=O)c3ccc(Br)cc3)c(Cl)cc21 returned Nrf2 block inconclusive, A549 tox inactive, Nrf2 activator inactive and mIDH1 inhibitor inactive.
O=C(Nc1ccc(Cc2ccncc2)cc1)c1ccc(S(=O)(=O)N2CCOCC2)cc1 was read as Nrf2 block 9.2µM, A549 tox inactive, Nrf2 activator inactive, ELG1 repair inh 13µM and mIDH1 inhibitor inactive.
Cc1ccc(C)c(CSc2nc3c([nH]c4ccccc43)c(=O)n2C)c1 was read as A549 tox inactive, Nrf2 activator inactive and mIDH1 inhibitor inactive.
For COc1cc2[nH]c(=O)n3nc(-c4ccccc4)nc3c2cc1OC the results were Nrf2 block inactive, Nrf2 activator inactive, ELG1 repair inh 21µM and mIDH1 inhibitor inactive.
For COc1ccc(NC(=O)c2c(C)nn(Cc3ccccc3)c2Cl)cc1S(=O)(=O)N1CCOCC1 the results were Nrf2 block 20.6µM, A549 tox inactive, Nrf2 activator inactive, ELG1 repair inh inconclusive and mIDH1 inhibitor inactive.
Cc1ccc(CNc2ccc([N+](=O)[O-])cc2C(N)=O)cc1 was read as Nrf2 block inactive, A549 tox inactive, Nrf2 activator inactive, ELG1 repair inh inconclusive and mIDH1 inhibitor inactive.
`CC(=O)N1CCc2c(sc3c2c(=O)n(Cc2ccccc2)c(=O)n3Cc2ccccc2F)C1` gave Nrf2 block 16.4µM, A549 tox inactive, Nrf2 activator inactive and mIDH1 inhibitor inconclusive.
Screening O=C(C=Cc1ccccc1)c1cc(Br)ccc1O returned Nrf2 block inconclusive, A549 tox inactive, Nrf2 activator inconclusive and mIDH1 inhibitor inactive.
Screening COc1ccc(CCNC(=O)CCc2c(C)nc3cc(-c4cccc(F)c4)nn3c2C)cc1OC returned Nrf2 block inactive, A549 tox inactive, Nrf2 activator inactive and mIDH1 inhibitor inactive.
For Cc1cc(C)nc(NC(=O)/C=C/c2ccccc2Cl)c1 the results were Nrf2 block inactive, A549 tox inactive, Nrf2 activator inconclusive, ELG1 repair inh inconclusive and mIDH1 inhibitor inactive.
`C=CCn1c(=O)c2c3c(sc2n2c(Nc4ccc(OC)cc4)nnc12)CCCC3` gave Nrf2 block inactive, A549 tox inactive, Nrf2 activator inactive, ELG1 repair inh 8.2µM and mIDH1 inhibitor inactive.
